# Numbering of substitutions follows the chain as printed.
# Key:
# Test in all cases: yeast three-hybrid, YBZ-1, SC-Leu-His + 0.5 mM 3-AT, 4 days
# Conditions in all cases: tags: N-Gal4 AD-HA kept; label: inside an RPR1-promoter hybrid RNA with tandem MS2 sites; ssRNA
# PUM1 PUF domain R1-KFL = PUM1 PUF domain R1-KFL (Homo sapiens, UniProt Q14671 828-1176, S863K;R864F;Q867L)
# Procedure, shortened: (§1)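 Repeat regions from input (SC-Leu) and selection (SC-Leu-His + 0.5 mM 3-AT) plates were PCR-amplified and Illumina-sequenced after four days of growth. The cells were strain YBZ-1 with a LexA–MS2 coat fusion and a HIS3 reporter, co-expressing Pumilio-1 PUF domain libraries and matching RNA elements from a centromeric plasmid. The interaction score is the log change in variant frequency from input to selection, taken in log2 with a pseudocount of 1 for absent variants.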
# PUM1 PUF domain R1-NFS = PUM1 PUF domain R1-NFS (Homo sapiens, UniProt Q14671 828-1176, S863N;R864F;Q867S)
# PUM1 PUF domain R1-NFS, sequence (Q14671 828-1176 S863N/R864F/Q867S): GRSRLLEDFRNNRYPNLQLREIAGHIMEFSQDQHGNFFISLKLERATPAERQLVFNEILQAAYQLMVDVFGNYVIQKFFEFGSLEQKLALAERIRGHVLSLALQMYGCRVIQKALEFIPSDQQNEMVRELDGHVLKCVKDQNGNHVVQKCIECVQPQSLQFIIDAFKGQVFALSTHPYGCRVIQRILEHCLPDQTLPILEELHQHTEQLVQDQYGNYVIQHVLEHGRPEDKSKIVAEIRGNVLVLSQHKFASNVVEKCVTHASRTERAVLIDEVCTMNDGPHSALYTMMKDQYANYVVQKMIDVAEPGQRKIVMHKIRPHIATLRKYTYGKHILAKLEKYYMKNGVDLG
# Procedure, shortened: as §1
# PUM1 PUF domain R8-PFR = PUM1 PUF domain R8-PFR (Homo sapiens, UniProt Q14671 828-1176, N1122P;Y1123F;Q1126R)
# Procedure, shortened: as §1
# PUM1 PUF domain R6-QYV = target: T1, PUM1 PUF domain R6-QYV (Homo sapiens, UniProt Q14671 828-1176, N1043Q;Q1047V)
# T1 sequence: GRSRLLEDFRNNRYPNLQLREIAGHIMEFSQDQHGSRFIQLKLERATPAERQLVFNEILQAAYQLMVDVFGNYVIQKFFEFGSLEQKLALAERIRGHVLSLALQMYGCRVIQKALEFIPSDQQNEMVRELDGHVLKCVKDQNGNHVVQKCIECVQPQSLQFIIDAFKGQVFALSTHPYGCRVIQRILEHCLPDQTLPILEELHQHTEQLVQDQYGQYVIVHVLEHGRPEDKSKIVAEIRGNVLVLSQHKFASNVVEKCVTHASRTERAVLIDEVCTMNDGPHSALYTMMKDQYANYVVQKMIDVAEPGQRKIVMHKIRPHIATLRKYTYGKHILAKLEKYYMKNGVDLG
# Procedure, shortened: as §1
# PUM1 PUF domain R6-KYL = target: T2, PUM1 PUF domain R6-KYL (Homo sapiens, UniProt Q14671 828-1176, N1043K;Q1047L)
# T2 sequence: T1 sequence with Q216K, V220L
# Procedure, shortened: as §1
# PUM1 PUF domain R6-IWG = target: T3, PUM1 PUF domain R6-IWG (Homo sapiens, UniProt Q14671 828-1176, N1043I;Y1044W;Q1047G)
# T3 sequence: T1 sequence with Q216I, Y217W, V220G
# Procedure, shortened: as §1
# PUM1 PUF domain R3-DWV = PUM1 PUF domain R3-DWV (Homo sapiens, UniProt Q14671 828-1176, C935D;R936W;Q939V)
# PUM1 PUF domain R3-DWV, sequence (Q14671 828-1176 C935D/R936W/Q939V): as the sequence (Q14671 828-1176 S863N/R864F/Q867S) above, with N36S, F37R, S40Q, C108D, R109W, Q112V counted along it
# Procedure, shortened: as §1
# PUM1 PUF domain R3-YYR = PUM1 PUF domain R3-YYR (Homo sapiens, UniProt Q14671 828-1176, C935Y;R936Y;Q939R)
# PUM1 PUF domain R3-YYR, sequence (Q14671 828-1176 C935Y/R936Y/Q939R): as the sequence (Q14671 828-1176 S863N/R864F/Q867S) above, with N36S, F37R, S40Q, C108Y, R109Y, Q112R counted along it
# Procedure, shortened: as §1
# PUM1 PUF domain R2-NYP = PUM1 PUF domain R2-NYP (Homo sapiens, UniProt Q14671 828-1176, Q903P)
# PUM1 PUF domain R2-NYP, sequence (Q14671 828-1176 Q903P): as the sequence (Q14671 828-1176 S863N/R864F/Q867S) above, with N36S, F37R, S40Q, Q76P counted along it
# Procedure, shortened: as §1
# PUM1 PUF domain R8-MYF = PUM1 PUF domain R8-MYF (Homo sapiens, UniProt Q14671 828-1176, N1122M;Q1126F)
# PUM1 PUF domain R8-MYF, sequence (Q14671 828-1176 N1122M/Q1126F): as the sequence (Q14671 828-1176 S863N/R864F/Q867S) above, with N36S, F37R, S40Q, N295M, Q299F counted along it
# Procedure, shortened: as §1
# PUM1 PUF domain R5-SQK = PUM1 PUF domain R5-SQK (Homo sapiens, UniProt Q14671 828-1176, C1007S;R1008Q;Q1011K)
# Procedure, shortened: as §1
# PUM1 PUF domain R5-KDK = PUM1 PUF domain R5-KDK (Homo sapiens, UniProt Q14671 828-1176, C1007K;R1008D;Q1011K)
# Procedure, shortened: as §1
# PUM1 PUF domain R6-IFG = target: T4, PUM1 PUF domain R6-IFG (Homo sapiens, UniProt Q14671 828-1176, N1043I;Y1044F;Q1047G)
# T4 sequence: T1 sequence with Q216I, Y217F, V220G
# Procedure, shortened: as §1
# PUM1 PUF domain R7-GCR = PUM1 PUF domain R7-GCR (Homo sapiens, UniProt Q14671 828-1176, S1079G;N1080C;E1083R)
# Procedure, shortened: as §1
# PUM1 PUF domain R7-CSR = PUM1 PUF domain R7-CSR (Homo sapiens, UniProt Q14671 828-1176, S1079C;N1080S;E1083R)
# Procedure, shortened: as §1
# PUM1 PUF domain R7-LMF = PUM1 PUF domain R7-LMF (Homo sapiens, UniProt Q14671 828-1176, S1079L;N1080M;E1083F)
# PUM1 PUF domain R7-LMF, sequence (Q14671 828-1176 S1079L/N1080M/E1083F): as the sequence (Q14671 828-1176 S863N/R864F/Q867S) above, with N36S, F37R, S40Q, S252L, N253M, E256F counted along it
# Procedure, shortened: as §1
# PUM1 PUF domain R2-LPC = PUM1 PUF domain R2-LPC (Homo sapiens, UniProt Q14671 828-1176, N899L;Y900P;Q903C)
# PUM1 PUF domain R2-LPC, sequence (Q14671 828-1176 N899L/Y900P/Q903C): as the sequence (Q14671 828-1176 S863N/R864F/Q867S) above, with N36S, F37R, S40Q, N72L, Y73P, Q76C counted along it
# Procedure, shortened: as §1
# PUM1 PUF domain R2-KVA = PUM1 PUF domain R2-KVA (Homo sapiens, UniProt Q14671 828-1176, N899K;Y900V;Q903A)
# PUM1 PUF domain R2-KVA, sequence (Q14671 828-1176 N899K/Y900V/Q903A): as the sequence (Q14671 828-1176 S863N/R864F/Q867S) above, with N36S, F37R, S40Q, N72K, Y73V, Q76A counted along it
# Procedure, shortened: as §1
# PUM1 PUF domain R3-GCK = PUM1 PUF domain R3-GCK (Homo sapiens, UniProt Q14671 828-1176, C935G;R936C;Q939K)
# PUM1 PUF domain R3-GCK, sequence (Q14671 828-1176 C935G/R936C/Q939K): as the sequence (Q14671 828-1176 S863N/R864F/Q867S) above, with N36S, F37R, S40Q, C108G, R109C, Q112K counted along it
# Procedure, shortened: as §1
# PUM1 PUF domain R5-SQA = PUM1 PUF domain R5-SQA (Homo sapiens, UniProt Q14671 828-1176, C1007S;R1008Q;Q1011A)
# PUM1 PUF domain R5-SQA, sequence (Q14671 828-1176 C1007S/R1008Q/Q1011A): as the sequence (Q14671 828-1176 S863N/R864F/Q867S) above, with N36S, F37R, S40Q, C180S, R181Q, Q184A counted along it
# Procedure, shortened: as §1
sequence,measurement,setting,value
GGCUAGAACUAGUGGAUCCCCCGGCGCCCGGCGGCUCGAGCCCGGGUAAGUGUAAAUUGUCUGCAUGCCGCCGGGCGCCAUGCCUGCAGGUCGACUCUAGAAAACAUG,binding signal,PUM1 PUF domain R1-KFL,2.99 log2 enrichment (interaction score)
same,binding signal,PUM1 PUF domain R1-NFS,7.9 log2 enrichment (interaction score)
GGCUAGAACUAGUGGAUCCCCCGGCGCCCGGCGGCUCGAGCCCGGGUAAGUGUAAAUCGUCUGCAUGCCGCCGGGCGCCAUGCCUGCAGGUCGACUCUAGAAAACAUG,binding signal,PUM1 PUF domain R1-KFL,4.43 log2 enrichment (interaction score)
GGCUAGAACUAGUGGAUCCCCCGGCGCCCGGCGGCUCGAGCCCGGGUAAGUGUAAAUAGUCUGCAUGCCGCCGGGCGCCAUGCCUGCAGGUCGACUCUAGAAAACAUG,binding signal,PUM1 PUF domain R8-PFR,3.82 log2 enrichment (interaction score)
same,binding signal,PUM1 PUF domain R6-QYV,3.63 log2 enrichment (interaction score)
same,binding signal,PUM1 PUF domain R6-KYL,5.29 log2 enrichment (interaction score)
same,binding signal,PUM1 PUF domain R6-IWG,3.59 log2 enrichment (interaction score)
same,binding signal,PUM1 PUF domain R3-DWV,2.15 log2 enrichment (interaction score)
same,binding signal,PUM1 PUF domain R3-YYR,3.94 log2 enrichment (interaction score)
same,binding signal,PUM1 PUF domain R2-NYP,4.08 log2 enrichment (interaction score)
GGCUAGAACUAGUGGAUCCCCCGGCGCCCGGCGGCUCGAGCCCGGGUAAGCGUAAAUAGUCUGCAUGCCGCCGGGCGCCAUGCCUGCAGGUCGACUCUAGAAAACAUG,binding signal,PUM1 PUF domain R8-PFR,5.6 log2 enrichment (interaction score)
same,binding signal,PUM1 PUF domain R8-MYF,2.53 log2 enrichment (interaction score)
GGCUAGAACUAGUGGAUCCCCCGGCGCCCGGCGGCUCGAGCCCGGGUAAGUGUUAAUAGUCUGCAUGCCGCCGGGCGCCAUGCCUGCAGGUCGACUCUAGAAAACAUG,binding signal,PUM1 PUF domain R5-SQK,2.21 log2 enrichment (interaction score)
GGCUAGAACUAGUGGAUCCCCCGGCGCCCGGCGGCUCGAGCCCGGGUAAGUGUCAAUAGUCUGCAUGCCGCCGGGCGCCAUGCCUGCAGGUCGACUCUAGAAAACAUG,binding signal,PUM1 PUF domain R5-KDK,2.95 log2 enrichment (interaction score)
GGCUAGAACUAGUGGAUCCCCCGGCGCCCGGCGGCUCGAGCCCGGGUAAGUGAAAAUAGUCUGCAUGCCGCCGGGCGCCAUGCCUGCAGGUCGACUCUAGAAAACAUG,binding signal,PUM1 PUF domain R6-IFG,4.32 log2 enrichment (interaction score)
same,binding signal,PUM1 PUF domain R6-IWG,1.15 log2 enrichment (interaction score)
GGCUAGAACUAGUGGAUCCCCCGGCGCCCGGCGGCUCGAGCCCGGGUAAGUCUAAAUAGUCUGCAUGCCGCCGGGCGCCAUGCCUGCAGGUCGACUCUAGAAAACAUG,binding signal,PUM1 PUF domain R7-GCR,5.49 log2 enrichment (interaction score)
GGCUAGAACUAGUGGAUCCCCCGGCGCCCGGCGGCUCGAGCCCGGGUAAGUUUAAAUAGUCUGCAUGCCGCCGGGCGCCAUGCCUGCAGGUCGACUCUAGAAAACAUG,binding signal,PUM1 PUF domain R7-CSR,3.61 log2 enrichment (interaction score)
same,binding signal,PUM1 PUF domain R7-LMF,3.84 log2 enrichment (interaction score)
GGCUAGAACUAGUGGAUCCCCCGGCGCCCGGCGGCUCGAGCCCGGGUAAGUGUAAAGAGUCUGCAUGCCGCCGGGCGCCAUGCCUGCAGGUCGACUCUAGAAAACAUG,binding signal,PUM1 PUF domain R2-LPC,3.13 log2 enrichment (interaction score)
same,binding signal,PUM1 PUF domain R2-KVA,3.4 log2 enrichment (interaction score)
GGCUAGAACUAGUGGAUCCCCCGGCGCCCGGCGGCUCGAGCCCGGGUAAGUGUAAGUAGUCUGCAUGCCGCCGGGCGCCAUGCCUGCAGGUCGACUCUAGAAAACAUG,binding signal,PUM1 PUF domain R3-DWV,3.22 log2 enrichment (interaction score)
same,binding signal,PUM1 PUF domain R3-GCK,2.22 log2 enrichment (interaction score)
GGCUAGAACUAGUGGAUCCCCCGGCGCCCGGCGGCUCGAGCCCGGGUAAGUGUAACUAGUCUGCAUGCCGCCGGGCGCCAUGCCUGCAGGUCGACUCUAGAAAACAUG,binding signal,PUM1 PUF domain R3-YYR,2.31 log2 enrichment (interaction score)
GGCUAGAACUAGUGGAUCCCCCGGCGCCCGGCGGCUCGAGCCCGGGUAAGUGUAAUUAGUCUGCAUGCCGCCGGGCGCCAUGCCUGCAGGUCGACUCUAGAAAACAUG,binding signal,PUM1 PUF domain R3-GCK,2.81 log2 enrichment (interaction score)
GGCUAGAACUAGUGGAUCCCCCGGCGCCCGGCGGCUCGAGCCCGGGUAAGUGUGAAUAGUCUGCAUGCCGCCGGGCGCCAUGCCUGCAGGUCGACUCUAGAAAACAUG,binding signal,PUM1 PUF domain R5-SQA,3.09 log2 enrichment (interaction score)

# Source: paper PMC8384837, “Expanding the binding specificity for RNA recognition by a PUF domain”
